Assay results taken from PubChem BioAssay AID588358 (NMMLSC, 2011).
The campaign covered roughly 310,000 compounds. About 1,500 (0.48%) were called active. This is one part of a sample in which actives are shown more often than they occur. Unmarked numbers belong to inactive results.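 How the source made its calls: active means binding more than 3 SD below its plate's average and above zero; inconclusive means below that plate limit but binding exactly zero; inactive means the rest.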

What follows are compounds tested against Desmoglein-3 (Homo sapiens) (UniProt P32926) (assay: blockers of anti-DSG3 scFv binding – biochemical, bead-based, flow cytometry, scFv-GFP, primary screen (AID 588358;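 further: hits lower antibody fragment binding to DSG3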)). Conditions: DSG3-coupled beads, at 10 µM, hits give low values.
Desmoglein-3 (Homo sapiens), sequence (P32926 whole entry, looked up, the tested form may be a part): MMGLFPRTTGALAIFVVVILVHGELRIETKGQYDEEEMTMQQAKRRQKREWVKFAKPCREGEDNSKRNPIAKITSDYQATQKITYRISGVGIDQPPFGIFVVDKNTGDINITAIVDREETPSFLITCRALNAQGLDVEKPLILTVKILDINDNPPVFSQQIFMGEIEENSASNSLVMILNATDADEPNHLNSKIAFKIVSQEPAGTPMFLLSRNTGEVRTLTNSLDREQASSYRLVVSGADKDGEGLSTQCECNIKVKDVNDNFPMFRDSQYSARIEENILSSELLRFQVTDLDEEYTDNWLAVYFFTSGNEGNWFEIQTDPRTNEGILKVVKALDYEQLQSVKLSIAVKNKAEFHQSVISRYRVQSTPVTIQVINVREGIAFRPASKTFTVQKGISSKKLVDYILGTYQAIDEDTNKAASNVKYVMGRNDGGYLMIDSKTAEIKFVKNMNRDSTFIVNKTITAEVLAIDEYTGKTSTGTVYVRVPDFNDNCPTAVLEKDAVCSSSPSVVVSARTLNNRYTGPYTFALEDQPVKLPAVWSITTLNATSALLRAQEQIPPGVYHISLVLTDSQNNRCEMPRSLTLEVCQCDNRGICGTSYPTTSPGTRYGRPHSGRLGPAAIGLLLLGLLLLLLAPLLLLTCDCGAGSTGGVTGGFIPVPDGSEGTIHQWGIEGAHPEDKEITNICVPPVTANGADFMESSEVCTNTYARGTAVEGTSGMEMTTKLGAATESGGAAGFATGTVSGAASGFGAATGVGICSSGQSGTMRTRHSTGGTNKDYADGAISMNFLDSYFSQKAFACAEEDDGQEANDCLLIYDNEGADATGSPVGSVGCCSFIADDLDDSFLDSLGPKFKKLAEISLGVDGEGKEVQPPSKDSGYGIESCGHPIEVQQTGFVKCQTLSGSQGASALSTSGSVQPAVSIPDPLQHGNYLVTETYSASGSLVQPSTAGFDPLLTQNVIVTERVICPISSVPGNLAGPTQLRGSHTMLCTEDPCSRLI
In the case of CCN1CCCC1CNC(=O)c1ccc2c(c1)NC(=O)/C(=C\c1ccccc1F)S2 (centres undefined), the binding (percent of control) is reported as 94.9%. In the case of COc1ccc(N2C(=O)CC(Sc3n[nH]c(-c4ccc(C)cc4)n3)C2=O)cc1 (centres undefined), the binding (percent of control) is reported as 85.3%. Compound COc1cc2ccccc2cc1C(=O)Nc1ccc(NC(=O)c2cccs2)cc1 has a binding (percent of control) of 87.2%. In the case of COc1ncnc2c1ncn2CCCNCCN1CCOCC1, the binding (percent of control) is reported as 98%. With CCOc1ccccc1Nc1ccc2nonc2c1[N+](=O)[O-] the binding (percent of control) was 96.1%. With CCCCCCn1c(=O)n2n(c1=O)C[C@]1(OC(=O)NCc3ccc(OC)c(OC)c3)CN(S(=O)(=O)c3ccc(C)cc3)C[C@]1(O)C2 the binding (percent of control) was 108%. COC(=O)Cn1c(=NC(=O)CSCC(=O)Nc2cc(C)on2)sc2ccccc21 showed a binding (percent of control) of 82.3%. In the case of COc1ccc(CCNC(=O)c2cnc(Cl)c(Cl)c2)cc1, the binding (percent of control) is reported as 97.2%. Compound O=C(C1=C(O)C(=O)N(Cc2ccccc2)C1c1ccco1)c1ccco1 (centres undefined) has a binding (percent of control) of 108%. CCN(C(=O)Nc1cccc2ccccc12)c1ccccc1 gave a binding (percent of control) of 103%. In the case of CC(C)c1ccc(NC(=O)C2CCCN(S(=O)(=O)c3cccnc3)C2)cc1 (centres undefined), the binding (percent of control) is reported as -3.9% (active). With Cc1cc2cc(CNC(=O)c3cccs3)ccc2[nH]1 the binding (percent of control) was 80.6% (active). In the case of CCCCN1C[C@H](c2ccc(Br)cc2)[C@@H](CC(=O)Nc2ccc(Br)cc2)C1=O, the binding (percent of control) is reported as 102%. Cc1cccc(C(=O)OCC(=O)Nc2sccc2C(N)=O)c1C was tested, and the binding (percent of control) was 104%. Compound CCOc1ccc(CNC(=O)CCC(=O)N2CCSc3ccccc32)cc1 has a binding (percent of control) of 102%. With O=C(CC(=O)c1cccnc1)c1ccccc1 the binding (percent of control) was 66.2% (active). COc1ccc(/C=C/C(=O)N2CCCC2)cc1OC showed a binding (percent of control) of 105%. O=C(NCc1nnnn1-c1ccc(Cl)cc1)c1ccc([N+](=O)[O-])o1 showed a binding (percent of control) of 98.8%. With COc1ccc(C(CNC(=O)CSc2ccccc2)N2CCOCC2)cc1 (centres undefined) the binding (percent of control) was 100%. For COc1ccc(-c2noc(CCC(=O)N3CCN(c4cccc(C)c4)CC3)n2)cc1, the binding (percent of control) was 98.6%. Compound C=CCN(CC=C)S(=O)(=O)c1ccc(C(=O)Nc2sc3c(c2C(N)=O)CCCCC3)cc1 has a binding (percent of control) of 110%. In the case of COc1ccc(NC(=O)CN(C)C(=O)c2cc(-c3ccc(C)o3)nc3ccccc23)cc1, the binding (percent of control) is reported as 96.9%. CNS(=O)(=O)c1ccc(NC(=O)Nc2ccc3c(c2)OCO3)cc1 was tested, and the binding (percent of control) was 66.6% (active). O=S1(=O)CCN(C2CCCCCCCCCCC2)CC1 was tested, and the binding (percent of control) was 96.7%. For CCC(=O)Nc1ccc(C(=O)NNC(=O)c2ccc(Cl)cc2)cc1, the binding (percent of control) was 103%. With Cc1cccc(C(=O)C(O)(c2ccccc2)C2CCCCC2=O)c1 (centres undefined) the binding (percent of control) was 106%. With O=C(Nc1cc(F)ccc1F)c1ccc2c(=O)n3c(nc2c1)CCC3 the binding (percent of control) was 98.5%. In the case of Cc1ccc(-c2ccc(C3=CC(=O)CC(C)(C)C3=O)cc2)cc1, the binding (percent of control) is reported as 97.6%. With Cc1ccc2nc(SCC(=O)NC3CCCC3)[nH]c2c1 the binding (percent of control) was 81.4%. Compound CC(C)c1cc(C(=O)N(C)C2CCCN(Cc3ccccc3F)C2)n(C)n1 (centres undefined) has a binding (percent of control) of 96.7%. With CC(C)[C@H](NC(=O)c1ccccc1F)C(=O)Nc1cccc(S(=O)(=O)N2CCOCC2)c1 the binding (percent of control) was 107%. With O=S(=O)(NCc1ccccc1)c1ccc(S(=O)(=O)N2CCCC2)cc1 the binding (percent of control) was 7.03% (active). For O=C(O)c1cc2ccccc2c(=O)s1, the binding (percent of control) was 53.2% (active). Compound COC(=O)c1ccccc1N=NNc1ccc([N+](=O)[O-])cc1 has a binding (percent of control) of 104%. For COc1ccc(NC(=O)CCCC(=O)c2ccccc2)cc1, the binding (percent of control) was 72.9% (active). CCOC(=O)c1c(CN2CCOCC2)n(-c2ccccc2)c2ccc(O)cc12 was tested, and the binding (percent of control) was 107%. With CCOC(=O)c1c(NC(=O)COC(=O)c2ccc(S(=O)(=O)C(F)F)cc2)sc(C(=O)N(C)C)c1C the binding (percent of control) was 100%. In the case of C[C@H](CO)N1C[C@H](C)[C@H](CN(C)C(=O)c2ccncc2)OCc2ccccc2-c2c(n(C)c3ccccc23)C1=O, the binding (percent of control) is reported as 103%. Work on Cc1cccc(C)c1NC(=O)CNC(=O)c1ccc(N2CCOCC2)c([N+](=O)[O-])c1 yielded a binding (percent of control) of 95.2%. Cc1ccc(NC(=O)CN2CCc3ccccc3C2)cc1C was tested, and the binding (percent of control) was 120%. CC(C)CCC(=O)Nc1cc(S(=O)(=O)N2CCOCC2)ccc1N1CCCC1 gave a binding (percent of control) of 104%. For COc1ccc(-c2csc(Cc3nc(O)cs3)n2)cc1, the binding (percent of control) was 8.21% (active). With COc1ccc(CCNC(=O)/C(C#N)=C2\N=C(NC(=O)c3cccs3)c3ccccc32)cc1 the binding (percent of control) was 81.2% (active). O=C(CSc1ccc(-c2ccccn2)nn1)Nc1ccccc1 showed a binding (percent of control) of 101%.
